# Shiga toxin inh: A qHTS for Small Molecule Inhibitors of Shiga Toxin | AID 2315, 2010 | Vero cells, Shiga toxin protein synthesis inhibition reporter | 9.2% of 290,000 active | inhibition, % at 38.7 µM; in the data active = inhibition mostly above about 28%, no sharp cut-off; inactive = mostly below about 43%; also: 0% is about no effect
# LmPK inhibitor: qHTS Assay for Inhibitors of Leishmania Mexicana Pyruvate Kinase (LmPK) | Q27686 | purified LmPK, Kinase-Glo ATP luminescence, 1 h | Potency, µM (titrated, usually from 57.5 µM), without a hit: at the highest dose activity change, negative = inhibition, actives largely listed as inhibitors | 0.37% of 290,000 active; also: potency is read from the fitted curve at half-maximal effect; % is scaled to controls: 0 for no effect and ±100 for the full control effect
# Target sequence (Q27686 whole entry, looked up): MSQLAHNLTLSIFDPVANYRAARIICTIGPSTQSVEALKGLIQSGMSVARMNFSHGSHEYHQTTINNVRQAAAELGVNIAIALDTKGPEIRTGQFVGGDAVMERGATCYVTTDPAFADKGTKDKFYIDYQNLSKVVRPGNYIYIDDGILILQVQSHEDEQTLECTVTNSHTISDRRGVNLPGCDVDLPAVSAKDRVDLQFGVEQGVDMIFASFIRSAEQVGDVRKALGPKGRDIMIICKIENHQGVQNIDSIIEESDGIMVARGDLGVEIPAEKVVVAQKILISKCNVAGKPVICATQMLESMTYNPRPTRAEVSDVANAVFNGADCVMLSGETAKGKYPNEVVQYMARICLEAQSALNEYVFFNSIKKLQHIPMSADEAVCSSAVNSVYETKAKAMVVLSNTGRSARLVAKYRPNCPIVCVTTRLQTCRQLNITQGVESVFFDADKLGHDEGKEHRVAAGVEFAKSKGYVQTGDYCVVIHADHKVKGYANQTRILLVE
#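 0.1 nM LmPK, 0.5 mM PEP, 0.1 mM ADP; 50 mM imidazole pH 7.2, 7 mM MgCl2, 50 mM KCl; 1 h RT. Kinase-Glo luminescence readout, normalized to no-enzyme (full inhibition) and uninhibited wells.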
# Pf growth 48h: Primary qHTS for delayed death inhibitors of the malarial parasite plastid, 48 hour incubation; Potency, µM (highest dose often 28.7 µM), for the others: at the top dose activity change, negative = inhibition, most hits filed as inhibitors; P. falciparum luciferase growth in erythrocytes, 48 h; 5.9% of 310,000 active; also: potency is read from the fitted curve at half-maximal effect; % is scaled to controls: 0 for no effect and ±100 for the full control effect
#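 Luciferase-expressing P. falciparum in infected erythrocytes (2% hematocrit, 0.1% parasitemia final) in RPMI 1640/0.5% Albumax were exposed to compound for 48 hours at 37 C, 5% CO2; growth read as luminescence.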
# Pf growth 96h: Primary qHTS for delayed death inhibitors of the malarial parasite plastid, 96 hour incubation | P. falciparum luciferase reporter growth, 96 h | Potency, µM (doses to about 28.7 µM), for inactives: at the top dose activity change, negative = inhibition, most hits filed as inhibitors | 6.9% of 320,000 active | AID 504834, 2011; also: potency is read from the fitted curve at half-maximal effect; % is scaled to controls: 0 for no effect and ±100 for the full control effect
#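 Erythrocytes infected with luciferase-expressing P. falciparum were dispensed at 2% hematocrit and 0.05% parasitemia (final), then incubated with compounds 96 hours at 37 C in 5% CO2. Luminescence after detection reagent addition reported growth.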
# CHX counter: Cycloheximide Counterscreen for Small Molecule Inhibitors of Shiga Toxin; cell reporter, cycloheximide protein synthesis inhibition counterscreen; max response, %; 12% of 300,000 active; AID 2314, 2010; in the data active = max response mostly above about 13%, no sharp cut-off; inactive = mostly below about 14%; also: read at 38.3 µM for the half of the compounds with a filed dose; 0% is about no effect
# An asterisk follows results filed as active; u = inconclusive; x = no result shown; [ ] = dose if it differs, or a comment. The list is not random: actives were taken first. Their share in the collection is about 22%. Unless noted, calls follow the shape of the dose curve; as a rule, active = well fitted inhibition curve with a large enough effect; inconclusive = small, poorly fitted or top-dose-only effect, or another doubt; inactive = no such curve, though single readings can be large or run the other way.
SMILES,Shiga toxin inh,LmPK inhibitor,Pf growth 48h,Pf growth 96h,CHX counter
CCOC(=O)C1CCN(C(=O)Cn2nc(CC)n3cccc3c2=O)CC1,-2,0%,4%,u,-5
COc1cccc(C(=O)/C=C/c2ccc(OCC#N)c(OC)c2)c1,16*,0%,-26%,u,39*
O=C(Oc1c(CN2CCOCC2)cc(Cl)c2cccnc12)c1cccs1,12,-1%,2.6µM*,0.74µM*,2
CC1(c2ccccc2)CC(C)(C)N2C(=O)Cc3cccc1c32 (stereo not given),-14,2%,15µM*,42%[5.75 µM],-4
CCCCCCCCC(=O)N/N=C(\C)c1cccnc1,-4,0%,23%,11%,-1
O=C(N1CCOCC1)N1CCN(CC(O)COc2ccc3ccccc3c2)CC1 (stereo not given),-16,2%,3%,-8%,-1
COc1ccc(N(C(=O)CCl)C(C(=O)NCCc2ccccc2)c2cccs2)cc1Cl (stereo not given),-22,6%,9.3µM*,4.7µM*,-6
C=CCSC(=C(C#N)C#N)c1cc2c([nH]1)CCCC2,3,4%,u,x,25*
CCOP(=O)(OCC)c1nc(Cc2ccccc2)oc1NCc1ccccc1,-4,4%,9.3µM*,10µM*,-2
Cc1c(C(=O)Nc2nc(-c3ccccn3)cs2)oc2ccccc12,x,x,6.6µM*,u,x
COc1ccc(N2CCc3c(C)nc4c(OC)cccc4c32)cc1,27,7%,u,u,-6
COc1ccc(CCNC(=O)c2cc(S(=O)(=O)N3CCOCC3)cn2C)cc1OC,-6,-3%,17%,7.4µM*,1
COc1ccc(CNc2oc(-c3cccc4ccccc34)nc2C#N)cc1,11,0%,14%,-2%,6
Cc1nc2c(c3c1[nH]c1ccccc13)C(O)CC(C)(C)C2 (stereo not given),9,-6%,u,27%,-6
O=C(Nc1cc2c3c(c1)C1CCCC1CN3CC1CCCC21)c1ccccc1 (stereo not given),-19,3%,13µM*,45%,-2
CCOc1ccc2ccccc2c1C1NC(=O)NC(C)=C1C(=O)OCCOC (stereo not given),20,5%,u,u,-2
CCOc1ccccc1C(=O)NCC(=O)OCC(=O)c1ccc2c(c1)OCCO2,17,2%,19%,u,6
COc1cc(CNCc2ccco2)ccc1OCc1ccccc1,61*,-4%,4%,108%,33*
COc1ccc(C2CC(c3ccccc3)=NN2C(=O)COC(=O)C2CC2)cc1 (stereo not given),14,-2%,14%,31%,8
Cc1nn(-c2ccccc2)c(N2CCCC2)c1/C=C1\N=C(c2ccc(OC(C)C)cc2)OC1=O,-12,-3%,18%,u,-3
Cc1csc2nc(O)c(C(=O)NCCCc3ccccc3)c(=O)n12,x,x,-1%,48%,x
Cc1ccc(C(=O)Cn2c(-c3ccccc3)noc2=O)cc1,-5,2%,12%,-1%,-4
O=C(c1ccc(Cl)c(S(=O)(=O)N2CCCCC2)c1)N1CCCCC1,14,2%,-23%,32%,-2
CCCCN(C)CCN1C(=O)C2C(C(=O)Nc3cccc(OC)c3)C3C=CC2(O3)C1C(=O)NC1CCCCC1C (stereo not given),1,1%,u,u,8
COC(=O)[C@H]1[C@H]2C[C@@H]3c4[nH]c5cc(OC)ccc5c4CCN3C[C@H]2C[C@@H](OC(=O)/C=C/c2cc(OC)c(OC)c(OC)c2)[C@@H]1OC,x,x,0.74µM*,0.93µM*,x
SMILES,Shiga toxin inh,LmPK inhibitor,Pf growth 48h,Pf growth 96h,CHX counter
COc1ccc(CNc2cc(C)ccn2)cc1,97*,-3%,-2%[0.00184 µM],u,37*
O=C(Nc1ccc(Cl)cn1)c1cccc(S(=O)(=O)N2CCCCC2)c1,3,2%,u,28%,11
CCN1C(=O)/C(=C2/C=CC=CN2C)OC1=S,5,-3%,4%,-21%,2
COC(=O)c1oc2ccccc2c1NC(=O)c1ccccc1O,3,1%,10µM*,54%,7
COC(=O)c1scc(C)c1-n1ccc(C(=O)C(=O)N(C)C)c1,-5,-1%,-25%,11%,-4
CCn1c(=O)cc(SCC(=O)N2CCN(c3ccccc3F)CC2)c2ccccc21,11,2%,u,-4%,-1

# Assay outcomes as filed in PubChem BioAssay.
